From the OligoGym collection

The sequences below were run against MAGEA2B (assay: pooled miR-30 sensor sort-seq; sequence = guide strand). Conditions: shRNA.
Note: reference of the scale not given here.

| Sequence | sensor-assay potency score (higher = more potent) |
| --- | --- |
| TTGCATGAGCAGCTTCCTGGGA | -0.244 |
| AAATGTGAGGTTCTCCACCGAT | -0.397 |
| ATTTCTGAGGACACTCTCCAGC | -1.24 |
| TCTTGCATGAGCAGCTTCCTGG | -1.1 |
| ACCAACTCAACCATCTTCCTAC | -1.03 |
| TCCAGGTCGGGAAACATTCTTG | -1.23 |
| AAAATGAACCAACTCAACCATC | -1.2 |
| TCTTCCTACTGATTGCTGCTTG | -0.703 |
| TTAGTGTATGGTGCAGGACTTT | -1.05 |

What follows are sequences tested against MAGEA8 in the same assay as above. Conditions: shRNA.

| Sequence | sensor-assay potency score (higher = more potent) |
| --- | --- |
| TTCCTCAGCCTTGTAGCGCTGA | 0.23 |
| TTTCTCATCAAGTGCTTCCCGG | -0.5 |
| TTCTCATCAAGTGCTTCCCGGA | -0.615 |
| TAGAGGAGGAGGATGCAGCCTT | -0.332 |
| TTTATGTCTTTATCTCATGTAT | -0.397 |
| TAGCGCACAGGATCACTGCCGG | -0.803 |
| TTCTTTATGTCTTTATCTCATG | -1.14 |
| TGTGGGAATCTGCACATCCATA | -1.63 |
| TTTGATGACACTCTCAAGCATT | -0.926 |
| ATCAATGCCAAAGATCACCTGC | 0.274 |
| TAATCCTCTGCTCTTGTAGTGT | -0.188 |

These sequences were tested against MAGED2 in the same assay as above. Conditions: shRNA.

| Sequence | sensor-assay potency score (higher = more potent) |
| --- | --- |
| TTGGGTGAGTCCTTAGTCGTTC | -0.156 |
| TTCTTTTGTACCTTGCAGGCAA | 0.18 |
| TTGATGGGAATCTTCGTCTGGT | -0.0413 |
| TTGTATTGACCTTTGTATCAGC | -0.669 |
| TTTTGAGACCTTCACATCCTCT | -1.1 |
| AACAGAGTCTGCATCATCGAGC | -0.281 |
| TTTAGCTTCTGCTCCCGCCTGG | -0.0182 |
| TTCTTTGATGATGTCCTTCAGC | -0.636 |
| TTTGATGATGTCCTTCAGCATG | -1.48 |
| TTTCTTGGCTTTGACCTTGGGC | 0.00108 |
| TCGAGCTCTAATCTCGGCCCTA | -0.609 |

Each sequence was assayed against MAGOHB in the same assay as above. Conditions: shRNA.

| Sequence | sensor-assay potency score (higher = more potent) |
| --- | --- |
| TTCTTCCATTACACTCTTGTGC | -0.965 |
| TTTCTGATCATCACATCATTTT | -1.65 |
| TTTTCTGATCATCACATCATTT | -1.33 |
| AAACTAAACATTTCAAGTCTTG | -0.697 |
| TTCTTTTGTAATTTCACTGTCA | 0.267 |
| AATTACAATTTCAAGCTCCTGT | 0.142 |
| TTCCATTACACTCTTGTGCACA | -0.478 |
| TTCGAACTCCAGAAACTCGTGC | 0.282 |
| TTACATCAATAAGAGAACCTAT | -0.7 |
